According to PubChem BioAssay AID1159580 (chemical genetic matrix, 2015):
Hit rate of the full screen: of about 5,500 compounds, about 2,000 (36%) were called active. About 18% were inconclusive and are not listed. Cut-off read from the data, not from the text of the source: active = normalized growth mostly below about 0.91 (no sharp cut-off); inconclusive = no clear call, values can overlap the other calls; inactive = mostly above about 0.92. The list shows a part of the results.

Assay: chemical genetic growth profiling, strain panel (AID 1159580);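 note: tested at 20 µM; growth read once vehicle control cultures reached saturation at 30 °C; 1 = growth at the plate median or of vehicle wells; lower values mean less growth of the strain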
Conditions: growth OD

Measured: normalized growth

CC(=O)O[C@@H]1CC2C(C)(C)C(=O)C=C[C@]2(C)C2CC[C@@]3(C)[C@H](c4ccoc4)OC(=O)[C@H]4O[C@]43[C@@]21C (stereo partly drawn)
inactive: S. cerevisiae deletion strains, locus YJR066W, strain TOR1, active compounds read low 0.932 | S. cerevisiae deletion strains, locus YKL009W, strain mrt4, active compounds read low 1.07 | S. cerevisiae deletion strains, locus YKL068W, active compounds read low 1 | S. cerevisiae deletion strains, locus YKL085W, strain MDH1 (second series), active compounds read low 1.03 | S. cerevisiae deletion strains, locus YKL085W, strain MDH1, active compounds read low 1.03 | S. cerevisiae deletion strains, locus YKL160W, strain elf1, active compounds read low 1.02 | S. cerevisiae deletion strains, locus YKR001C, strain vps1, active compounds read low 0.975 | S. cerevisiae deletion strains, locus YKR026C, strain gcn3, active compounds read low 0.985 | S. cerevisiae deletion strains, locus YKR091W, strain srl3, active compounds read low 1 | S. cerevisiae deletion strains, locus YLL001W, strain dnm1, active compounds read low 0.972 | S. cerevisiae deletion strains, locus YLL026W, active compounds read low 1.01 | S. cerevisiae deletion strains, locus YLL041C, strain sdh2, active compounds read low 0.992 | S. cerevisiae deletion strains, locus YLR027C, strain aat2, active compounds read low 1.02 | S. cerevisiae deletion strains, locus YLR039C, strain RIC1, active compounds read low 0.877 | S. cerevisiae deletion strains, locus YLR058C, strain SHM2, active compounds read low 1 | S. cerevisiae deletion strains, locus YLR102C, strain apc9, active compounds read low 0.993 | S. cerevisiae deletion strains, locus YLR113W, strain HOG1, active compounds read low 0.987 | S. cerevisiae deletion strains, locus YLR221C, strain rsa3, active compounds read low 0.989 | S. cerevisiae deletion strains, locus YLR258W, strain gsy2, active compounds read low 1.01 | S. cerevisiae deletion strains, locus YLR262C, strain YPT6 (second series), active compounds read low 0.927 | S. cerevisiae deletion strains, locus YLR262C, strain YPT6, active compounds read low 0.962 | S. cerevisiae deletion strains, locus YLR268W, strain sec22, active compounds read low 1 | S. cerevisiae deletion strains, locus YLR320W, strain mms22, active compounds read low 0.954 | S. cerevisiae deletion strains, locus YLR330W, strain CHS5, active compounds read low 1.01 | S. cerevisiae deletion strains, locus YLR342W, strain FKS1 (second series), active compounds read low 0.966 | S. cerevisiae deletion strains, locus YLR342W, strain FKS1, active compounds read low 1.01 | S. cerevisiae deletion strains, locus YLR357W, strain rsc2, active compounds read low 1.12 | S. cerevisiae deletion strains, locus YLR370C, strain arc18, active compounds read low 1 | S. cerevisiae deletion strains, locus YLR371W, strain rom2, active compounds read low 0.989 | S. cerevisiae deletion strains, locus YLR384C, strain iki3, active compounds read low 1.02 | S. cerevisiae deletion strains, locus YLR418C, strain cdc73, active compounds read low 1.04 | S. cerevisiae deletion strains, locus YML016C, strain PPZ1, active compounds read low 0.999 | S. cerevisiae deletion strains, locus YML032C, strain rad52, active compounds read low 0.993 | S. cerevisiae deletion strains, locus YML120C, strain ndi1, active compounds read low 0.965 | S. cerevisiae deletion strains, locus YML124C, strain tub3, active compounds read low 0.979 | S. cerevisiae deletion strains, locus YMR058W, strain fet3, active compounds read low 0.983 | S. cerevisiae deletion strains, locus YMR078C, strain ctf18, active compounds read low 0.983 | S. cerevisiae deletion strains, locus YMR125W, strain sto1, active compounds read low 1.07 | S. cerevisiae deletion strains, locus YMR129W, active compounds read low 1 | S. cerevisiae deletion strains, locus YMR205C, strain PFK2, active compounds read low 0.981 | S. cerevisiae deletion strains, locus YMR223W, strain ubp8, active compounds read low 1 | S. cerevisiae deletion strains, locus YMR231W, strain pep5, active compounds read low 1.01 | S. cerevisiae deletion strains, locus YMR263W, strain SAP30, active compounds read low 0.993 | S. cerevisiae deletion strains, locus YMR307W, strain GAS1, active compounds read low 0.918 | S. cerevisiae deletion strains, locus YNL067W, strain RPL9B, active compounds read low 1.01 | S. cerevisiae deletion strains, locus YNL071W, strain lat1, active compounds read low 1 | S. cerevisiae deletion strains, locus YNL183C, strain NPR1, active compounds read low 0.943 | S. cerevisiae deletion strains, locus YNL209W, strain ssb2, active compounds read low 1.01 | S. cerevisiae deletion strains, locus YNL233W, strain BNI4, active compounds read low 1.02 | S. cerevisiae deletion strains, locus YNL248C, strain rpa49, active compounds read low 1.06 | S. cerevisiae deletion strains, locus YNL250W, strain rad50, active compounds read low 1.01 | S. cerevisiae deletion strains, locus YNL271C, strain bni1, active compounds read low 1 | S. cerevisiae deletion strains, locus YNL298W, strain CLA4, active compounds read low 1 | S. cerevisiae deletion strains, locus YNL307C, strain MCK1, active compounds read low 0.989 | S. cerevisiae deletion strains, locus YNL322C, strain KRE1 (second series), active compounds read low 1.01 | S. cerevisiae deletion strains, locus YNL322C, strain KRE1, active compounds read low 1 | S. cerevisiae deletion strains, locus YNR049C, strain mso1, active compounds read low 1.01 | S. cerevisiae deletion strains, locus YNR052C, strain pop2, active compounds read low 0.981 | S. cerevisiae deletion strains, locus YOL006C, strain TOP1, active compounds read low 1.01 | S. cerevisiae deletion strains, locus YOL012C, strain htz1 0.906 | S. cerevisiae deletion strains, locus YOL147C, strain pex11, active compounds read low 0.988 | S. cerevisiae deletion strains, locus YOR001W, strain rrp6, active compounds read low 0.976 | S. cerevisiae deletion strains, locus YOR061W, strain CKA2, active compounds read low 0.997 | S. cerevisiae deletion strains, locus YOR069W, strain VPS5, active compounds read low 1 | S. cerevisiae deletion strains, locus YOR070C, strain gyp1, active compounds read low 1.01 | S. cerevisiae deletion strains, locus YOR080W, strain dia2, active compounds read low 0.996 | S. cerevisiae deletion strains, locus YOR083W, strain WHI5, active compounds read low 0.98 | S. cerevisiae deletion strains, locus YOR106W, strain vam3, active compounds read low 1.03 | S. cerevisiae deletion strains, locus YOR136W, strain idh2, active compounds read low 1.01 | S. cerevisiae deletion strains, locus YOR144C, strain elg1, active compounds read low 0.979 | S. cerevisiae deletion strains, locus YOR184W, strain ser1, active compounds read low 1.02 | S. cerevisiae deletion strains, locus YOR231W, strain MKK1, active compounds read low 0.998 | S. cerevisiae deletion strains, locus YOR265W, strain rbl2, active compounds read low 1.01 | S. cerevisiae deletion strains, locus YOR270C, strain vph1, active compounds read low 0.896 | S. cerevisiae deletion strains, locus YOR290C, strain snf2, active compounds read low 1.02 | S. cerevisiae deletion strains, locus YOR316C, strain cot1, active compounds read low 0.987 | S. cerevisiae deletion strains, locus YPL051W, strain arl3, active compounds read low 1.02 | S. cerevisiae deletion strains, locus YPL078C, strain atp4, active compounds read low 1.01 | S. cerevisiae deletion strains, locus YPL106C, strain sse1, active compounds read low 1.05 | S. cerevisiae deletion strains, locus YPL240C, strain hsp82, active compounds read low 0.997 | S. cerevisiae deletion strains, locus YPL241C, strain CIN2, active compounds read low 0.992 | S. cerevisiae deletion strains, locus YPL256C, strain CLN2, active compounds read low 0.997 | S. cerevisiae deletion strains, locus YPR119W, strain clb2, active compounds read low 0.981 | S. cerevisiae deletion strains, locus YPR141C, strain kar3, active compounds read low 1.01 | S. cerevisiae deletion strains, locus YPR163C, strain tif3, active compounds read low 0.984 | S. cerevisiae deletion strains, locus YPR167C, strain met16, active compounds read low 1 | S. cerevisiae deletion strains, strain wtn01, active compounds read low 1.01 | S. cerevisiae strains, strain wild type, active compounds read low 1
